# Assay results reported in PubChem BioAssay AID1259343 (VanderVen Lab, College of Veterinary Medicine, Cornell …, 2017).
# The whole screen tested about 6,200 compounds, of which about 2,900 (47%) were called active. So high a share suggests a set chosen from earlier hits. The list shows a part of the results. A number with no mark means an inactive call. No stated cut-off is given here; in the data, active means inhibition above about 50%; inactive means the rest.
# Assay: Mycobacterium tuberculosis growth inhibition, primary screen (AID 1259343)
# Details: inhibition: at 10 µM, stronger effect = higher value; outcome: 10 uM
row,SMILES,inhibition
1,CC1=CC(=NNc2ccc(S(N)(=O)=O)cc2[N+](=O)[O-])CC(C)(C)C1,-10.6%
2,CS(=O)(=O)Nc1cc(Cl)ccc1Sc1ccc(F)cc1,76.2% (active)
3,Cc1csc(NC(=O)c2ccnc(N(C)C)c2)n1,-4.65%
4,COc1coc(CN2CCCC(CCc3ccccc3C)C2)cc1=O (centres undefined),33.7%
5,CCOc1ccc(NC(=O)c2ccc(Cl)o2)cc1,17%
6,CCCCCNC(=O)c1sc2[nH]c(=S)[nH]c(=O)c2c1C,36.1%
7,O=C(NCCc1ccc(F)cc1)c1ccc(-c2cccc(Cl)c2)s1,28.2%
8,CC(=NNC(=O)c1cc(-c2cccc3ccccc23)n[nH]1)c1ccccc1O,41.3%
9,Cc1ccc(=O)n(CC(=O)Nc2ccc(Sc3ccccc3Cl)cc2)n1,5.63%
10,Cc1cc(C)c(-c2nc3cc(NC(=O)c4cccs4)ccc3o2)c(C)c1,42.8%
11,COc1cccc(-c2ccc(=O)n(Cc3cccc(F)c3)n2)c1,22.1%
12,CC(=O)N[C@@H]1C[C@H](Cc2ccccc2)O[C@H](c2ccc(Cl)cc2)C1,61% (active)
13,Clc1ccc2nnc(-c3ccc(Br)cc3)n2n1,68.1% (active)
14,O=S(=O)(Nc1cccc(C2OCC(COc3ccc(Cl)cc3)O2)c1)c1ccccc1 (centres undefined),-0.13%
15,Cc1nonc1OCCCNc1ccc([N+](=O)[O-])cc1,37.2%
16,O=C(NCc1ccc(Cl)cc1)c1c(O)nc2sccn2c1=O,81.1% (active)
17,CCCCN(C(=O)c1nc2nccc(C)n2n1)c1ccccc1,-8.51%
18,Oc1cccc2ccc(/C=C/c3ccccc3OC(F)F)nc12,100% (active)
19,COc1ccccc1N(C)CC(=O)NC12CC3CC(CC(C3)C1)C2,9.54%
20,CC(C)C(NC(=O)C1=Cc2ccccc2OC1)c1cccs1 (centres undefined),5.93%
21,Cc1ccccc1-c1cnc(C(O)c2ccc(C(C)(C)C)cc2)[nH]1 (centres undefined),49.1%
22,CN(c1ccc(C(N)=O)nn1)C1CCc2ccccc2C1 (centres undefined),60.2% (active)
23,CC1CC1C(=O)NC(C)C12CC3CC(CC(C3)C1)C2 (centres undefined),55.2% (active)
24,COCCN(C)C(=O)c1cc(COc2cc(C)c(Cl)c(C)c2)on1,inactive
25,OC(CN1CCc2ccccc2C1)Cn1c2c(c3ccccc31)CCCC2 (centres undefined),66.7% (active)

row,SMILES,inhibition
1,Cc1cc(N)n(-c2nc3c(cnn3-c3ccccc3)c(=O)[nH]2)n1,5.14%
2,Cc1cc(NC(=O)CN2CCN(CC3CCCO3)CC2)ccc1Cl (centres undefined),66.5% (active)
3,CCOC1=CC(=O)N(Cc2ccccc2)C1,48.1%
4,Cc1nc(NCc2ccco2)c2c3c(sc2n1)CCCC3,59.1% (active)
5,COc1ccc(C(=O)NCC2CCCCC2)cc1F,70.9% (active)
6,CC(c1nc(-c2cccs2)no1)N1CCC(c2ccccc2)CC1 (centres undefined),-41.5%
7,Cc1cc(C)nc(Nc2nc(C(N)Cc3ccc(Cl)cc3)cs2)n1 (centres undefined),73.2% (active)
8,Cc1ccc(/C=N\Nc2nc(-c3ccc4c(c3)OCCO4)cs2)cc1,-51.4%
9,CCc1cc(=O)[nH]c(-n2nc(C)cc2NC(=O)c2ccccc2SC)n1,99.7% (active)
10,CN(C)[C@@H]1C(=O)C(C(N)=O)=C(O)[C@@]2(O)C(=O)C3=C(O)c4c(O)cccc4[C@@](C)(O)[C@H]3C[C@@H]12,60.8% (active)
11,N#Cc1c(NC(=O)c2ccco2)sc2c1CCCCC2,-3.03%
12,CCOc1ccc(N=C2NC(=O)C(CC(=O)c3ccccc3)S2)cc1 (centres undefined),54.9% (active)
13,FC(F)(F)C1CCCN(c2nsc3ccccc23)C1 (centres undefined),101% (active)
14,COc1ccc(O)c(C=Nn2c(C)csc2=NC(C)C)c1,34%
15,CCCCCCn1c(N2CCN(Cc3ccc(Cl)c(Cl)c3)CC2)nc2c1c(=O)[nH]c(=O)n2C,9.32%
16,O=C(CCn1[nH]c(=O)ccc1=O)Nc1nc(-c2ccc(Cl)s2)cs1,49.2%
17,O=C(C[P+](c1ccccc1)(c1ccccc1)c1ccccc1)C12CC3CC(CC(C3)C1)C2,95.7% (active)
18,Cc1cc(C)n(-c2cccc(CN(C)Cc3nc(-c4ccc5c(c4)OCO5)no3)c2)n1,45.7%
19,CC(C)NC(=O)CSc1nnc(Nc2ccccc2Cl)s1,78.8% (active)
20,O=C1CCCCC1Sc1nnc(Nc2ccccc2)s1 (centres undefined),6.48%
21,Cc1ccc(OCCN(C)Cc2nc(-c3cccc(Cl)c3)no2)cc1,35%
22,Clc1ccc(-c2csc(NCC3CCCO3)n2)c(Cl)c1 (centres undefined),77.3% (active)
23,O=[N+]([O-])c1cnc(Nc2ccccc2Cl)c([N+](=O)[O-])c1,-16.6%
24,CC(=O)c1cccc(CN2CCC(C(=O)Nc3ccc(Oc4cccnc4)cc3)CC2)c1,inactive
25,CC(C)CSc1nnc(Nc2ccc(C(C)C)cc2)s1,92.2% (active)

row,SMILES,inhibition
1,CCCc1nc2oc3cc(OC)ccc3c(=O)c2c(=O)n1CCc1ccccc1,4.8%
2,CCCCNC(=O)NCC12CC3CC(CC(C3)C1)C2,74.1% (active)
3,Cc1nonc1CN(C)C(=O)c1cc(COc2ccc(F)cc2Cl)on1,89.4% (active)
4,CC(C)NC(=O)NC(=O)COC(=O)C1CC1,23.7%
5,COC(=O)c1cccc(NC(=O)N2CCN(CCCOC(c3ccc(Cl)cc3)c3ccc(Cl)cc3)CC2)c1,13.4%
6,Clc1ccc(-n2cccc2CN2CCc3c([nH]c4ccccc34)C2c2ccccn2)nc1 (centres undefined),37.9%
7,CCCc1nc(N2CCNCC2)c2c(C)nn(-c3ccc(F)cc3)c2n1,42%
8,COc1ccc(OCc2cc(C(=O)NCc3cccc(F)c3)no2)c(Cl)c1,34.7%
9,CNC(=O)COc1ccc(-c2c(C)cccc2C)cc1,26.1%
10,N[C@@H](CO)C(=O)Nc1ccc(Cc2ccccc2)cc1,89.6% (active)
11,Cn1cnnc1SCC(=O)Nc1ccc2c(c1)OC(F)(F)O2,16.7%
12,Cc1ccc(NC(=O)NCCc2csc(C(C)C)n2)c(Cl)c1,25.8%
13,Cc1cc(OCC2CN(C(=O)Cc3cccc(Cl)c3)CCO2)ccc1Cl (centres undefined),31%
14,Cc1ccc(NC(=O)CCn2nc3ccccn3c2=O)cc1F,57.8% (active)
15,CC(C)N1CCN(Cc2ccc(C#CC(C)(C)O)s2)CC1CCO (centres undefined),77.8% (active)
16,CN(Cc1ccco1)C(=O)c1sc2cc(F)ccc2c1Cl,20.1%
17,COc1ccccc1-c1noc(CSc2nc3ccccc3o2)n1,89.1% (active)
18,CSc1ccc(C=CC(=O)c2ccc3c(c2)OCCO3)cc1,-10.1%
19,Cn1c(=O)c2c(ncn2CCOC(=O)c2cc(=O)[nH]c3ccccc23)n(C)c1=O,-7.86%
20,CCOc1ccc(N=Nc2c(C)n[nH]c2C)cc1,-45%
21,S=c1[nH]nc(SCc2cccs2)s1,99.3% (active)
22,CC(C)c1ccc(-n2[nH]nnc2=S)cc1,70.6% (active)
23,Cc1noc(C)c1CN1CCN2C(C(=O)Nc3ccc(-n4cccc4)cc3)=COC2=NC1=O,90.5% (active)
24,Cn1cnnc1SCC(=O)Nc1ccc2c(c1)CCC2,-17.5%
25,CC(C)Cc1noc(Cn2cc(I)cn2)n1,91.5% (active)

row,SMILES,inhibition
1,CC(=O)c1cccc(CN2CCC(C(=O)Nc3ccc(Oc4ccccc4F)cc3)CC2)c1,inactive
2,Cc1ccc(S(=O)(=O)NCC2CCN(c3ccccc3)C2)c(C)c1 (centres undefined),52.8% (active)
3,Clc1cccc(Cl)c1CSc1nnc(-c2ccc3c(c2)OCO3)o1,63.3% (active)
4,CC1=C(C(=O)OCCOc2ccccc2)C(c2ccccc2[N+](=O)[O-])NC(=O)N1C (centres undefined),-7.53%
5,CCOc1ccc(OCCOc2ccccc2[N+](=O)[O-])cc1,97.3% (active)
6,N#Cc1ccc(CSc2ncccn2)cc1,-28.1%
7,O=c1ccc(-c2cccc([N+](=O)[O-])c2)nn1Cc1c(F)cccc1Cl,21.1%
8,O=C(c1cc(-c2cccs2)on1)N1CCCC1,51.3% (active)
9,OCC1(CCOc2ccccc2)CCN(c2ncnc3sccc23)CC1,20.1%
10,CC(=O)c1ccc(C(=O)N2CCC(C(=O)Nc3cccc(-c4ccco4)c3)CC2)s1,92.1% (active)
11,Fc1ccc(Cn2ncc3c2CN(c2nc4ccccc4s2)C3)cc1,32.9%
12,CCC(Nc1ccccc1)c1nc(C2CCC2)no1 (centres undefined),44.9%
13,CCc1cc(OCCCCn2cnc3ccccc3c2=O)ccc1Cl,64.6% (active)
14,Cc1cccc(CN2CCCC(C(=O)Nc3ccc(-c4cscn4)cc3)C2)c1 (centres undefined),88.8% (active)
15,O=C(N=C1N=C2C=CC(Br)=CN2Cc2ccccc21)c1ccccn1,10.5%
16,Cc1cc(-c2n[nH]c(=S)o2)c(C)n1-c1ccccc1,70.3% (active)
17,CNS(=O)(=O)c1ccc2c(c1)CCN2C(=O)c1ccc(F)cc1F,32%
18,COc1ccc(C2C=C(c3ccccc3)Nc3nnnn32)cc1 (centres undefined),78.5% (active)
19,CN(C(=O)CN1CCC(c2cc3ccccc3[nH]2)CC1)C1CC1,-6.34%
20,CCOC(=O)C1CSC(Cc2ccc(OCc3ccc([N+](=O)[O-])cc3)cc2)N1 (centres undefined),66% (active)
21,O=C(Nc1cccc(O)c1)c1nn2c(C(F)(F)F)cc(-c3ccccc3)nc2c1Cl,-37.9%
22,CCOC(=O)CC(=O)CSc1nc(-c2cccc(C)c2)ns1,82.2% (active)
23,Fc1cccc(Oc2ccc3c(C4CC4)noc3n2)c1,69.2% (active)
24,COc1cccc(-c2ccccc2NC(=O)C2CCN(Cc3ccc(OC)c(C)c3)CC2)c1,92% (active)
